From PubChem
Many of the other results were omitted from the sample, so hits are more common in it than they were.
Tg IFNy HTS: T. gondii growth inhibition with IFN-gamma, primary screen, cell-based | Toxoplasma gondii growth in IFN-gamma-treated host cells; hits give low values | activity change, negative = inhibition, % (no concentration beside the values) | 69,000 compounds, 3.8% hits; in the data active = activity change below about -70%, passing the limit was not always enough;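 also: host cells are HeLa cells infected with Toxoplasma gondii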
Numbers stand for hits; - = inactive; ! = not active in a repeat.

SMILES | Tg IFNy HTS
Cc1nc(N2CCCC2)nc2c1CCN(c1ncccn1)CC2 | -
Cc1ccc(-c2nc(CN(c3ccccc3C)S(=O)(=O)c3cccs3)c(C)o2)cc1 | -
Clc1cccc(CSc2nc(NCCc3ccccc3)c3ccccc3n2)c1 | -
Cc1ccc(S(=O)(=O)Cc2csc(NC(=O)CCn3cnnn3)n2)cc1 | -
CC(C)[C@H](CO)Nc1nc(Nc2cccc(Cl)c2)c2ncn(C(C)C)c2n1 | -74
Cc1cc(F)ccc1NC(=O)c1c(O)c2cccnc2n(-c2cccc(F)c2)c1=O | -91
COc1ccc(CNC(=O)Cn2ncc3c(N4CCCCC4)ncnc32)c(OC)c1 | -
Cc1ccccc1NC(=O)c1cccc(S(=O)(=O)Oc2ccccc2Br)c1 | -
OC(CNC1Cc2ccccc2C1)COc1ccc(F)cc1 (stereo not given) | -
Cc1ccccc1NC(=O)N1C[C@H]2C[C@H](C(=O)NC3CCC3)[C@@H](C1)O2 | -
Cc1cccc(-c2nnc(-c3nc(NCc4ccc(F)cc4)c4ccccc4n3)o2)c1 | -
COCCN1C(=O)CCc2cc(NS(=O)(=O)c3ccc(OC)c(OC)c3)ccc21 | -
Cc1ncc(C(=O)N2CCC(c3cc4nc(C(C)C)cc(C(F)(F)F)n4n3)CC2)c(C)n1 | -
CCN(C)c1ncnc2c1CCN(CCN1CCCC1)CC2 | -
O=C(Nc1ccc(F)c(Cl)c1)c1c(O)c2cccnc2n(-c2cccc(F)c2)c1=O | -102
c1ccn2ncc(CNc3nc(C4CCCC4)nc4c3CNC4)c2c1 | -
COc1ccc(CN(CCN(C)C)c2ncccn2)cc1 | -
CC(=O)NCC(=O)N1CCc2nc(-c3cnn(C)c3)nc(NC3CC3)c2C1 | -
COc1ccc(S(=O)(=O)NCc2ccc3c(c2)OCO3)cc1C(=O)N1CCCCC1 | -
COc1ccc(-c2nc(C)c(CCNS(=O)(=O)c3cccc([N+](=O)[O-])c3)s2)cc1 | -
Cc1cnn(Cc2nc(-c3ccc(NC(=O)c4ccc(F)cc4Cl)cc3)oc2C)c1 | -
C[C@H](CO)N1C[C@H](C)[C@@H](CN(C)C(=O)Nc2cccc(F)c2)Oc2cc(C#CC3(O)CCCC3)ccc2S1(=O)=O | -93
Cc1ccc(-c2coc(-c3ccc(NC(=O)C(C)(C)C)cc3)n2)c(C)c1 | -
Cc1cccc(S(=O)(=O)N2CCc3nc(-c4cnn(C)c4)nc(NC4CC4)c3C2)c1 | -94
Cc1cc(-n2cnnc2)ncc1-c1ccc(C(C)N2CCCC2)cc1 (stereo not given) | -
SMILES | Tg IFNy HTS
CCN(CC)C(=O)CC1CC2(CCN(Cc3csc(C)n3)CC2)c2ccccc21 (stereo not given) | -
CCOc1ccccc1C(=O)NCCc1csc(-c2ccc(OC)cc2)n1 | -
O=C(Nc1ccccc1Cl)c1c(O)c2cccnc2n(-c2cccc(F)c2)c1=O | -87
CCn1cc(-c2c(-c3ccccc3)ncn2CCN(C)S(C)(=O)=O)cn1 | -
O=C1N(c2ccccc2)CC12CCN(S(=O)(=O)c1cccc(F)c1)CC2 | -
CCOc1ccc(CNC(=O)c2nc(Nc3cccc(C)c3)c3ccccc3n2)cc1 | -94.1
Cc1ccc(C(=O)c2cc(O)c(O)c([N+](=O)[O-])c2)cc1 | -80.2!
CN1C(=O)c2cc(NC(=O)c3ccc(C(F)(F)F)cc3)ccc2OC[C@H]2O[C@H](CC(=O)NCc3ccc4c(c3)OCO4)CC[C@H]21 | -
CC1(C)Cc2c(sc3ncnc(N)c23)CO1 | -
COc1ccc(OC)c(CN(Cc2cnc(N3CCOCC3)nc2)Cc2ccco2)c1 | -
Cc1ccc(F)c(NC(=O)Nc2ccc(-c3cccc4[nH]nc(N)c34)cc2)c1 | -75
CC(C)(CC(=O)O)CC(=O)NC1CCCCNC1=O (stereo not given) | -
COc1cccc(S(=O)(=O)Nc2ccc3c(c2)C(=O)N(C)C[C@@H](OC)[C@H](C)CN(Cc2ccccc2F)[C@H](C)CO3)c1 | -97
Cc1cc(N(C)CC2CCN(CCO)CC2)nc(-c2ccccc2)n1 | -
O=c1cc(Cn2cccn2)nc2cc(-c3ccccn3)[nH]n12 | -
O=C(NC(=O)c1sc2ccccc2c1Cl)c1ccccc1O | -107
CC(C)OCCCN(C)C1CCN(S(=O)(=O)c2ccc3[nH]c(=O)ccc3c2)CC1 | -
COc1ccccc1C(=O)Nc1ccc(-c2nc(-c3ccccc3)co2)cc1 | -
CCc1ccc(S(=O)(=O)N2CCc3nc(-c4ccc(OC)c(OC)c4)sc3C2)cc1 | -
CS(=O)(=O)N1CCc2c(nc(C3CCN(C(=O)C4CCCCC4)C3)[nH]c2=O)C1 (stereo not given) | -
COC(=O)c1[nH]ncc1CN1CCCC(OCc2ccccn2)C1 (stereo not given) | -
O=C(c1ccc(N2CCOCC2)nc1)N1CCC(Oc2cccnc2)CC1 | -
O=C(O)/C=C/c1ccc(O)c(O)c1 | -
COCCN1C(=O)CCc2cc(NS(=O)(=O)c3ccc(F)cc3F)ccc21 | -
CN(C)CCCOc1cccc(C(=O)O)c1 | -
SMILES | Tg IFNy HTS
Cc1cnn(CC(=O)Nc2cccc(CCc3ccncc3)c2)c1 | -
CCOC(=O)C1(Cc2cc(-c3ccccc3C)no2)CCN(Cc2ccccn2)CC1 | -77
CN1CCN(C2Cc3ccccc3Sc3ccc(Cl)cc32)CC1 (stereo not given) | -82
Cc1cc(C(=O)N2CC[C@H]3CN(CCC(C)C)S(=O)(=O)[C@@H]3CC2)no1 | -
C=CCn1c(=O)c(-c2nc(-c3ccc(OC)cc3)no2)c(O)c2ccccc21 | -
O=C(NCc1sccc1COc1ccc(Cl)cc1)Nc1cccc(C(F)(F)F)c1 | -
COc1ccccc1C(=O)Nc1cccc(-n2cnnc2)c1 | -
CCOc1ccccc1CNC(=O)CN1C(=O)CCc2cc(Br)ccc21 | -
Cc1ccccc1-c1nc(CN2C(=O)CSc3ccc(S(=O)(=O)N4CCCC4)cc32)c(C)o1 | -80
Nc1ncnc2c1ncn2[C@H]1CC[C@@H](CO)O1 | -
O=C(Nc1cccc2ccccc12)c1ccc(-n2cnnn2)cc1 | -
CCn1c(CC2CCNCC2)nn(CC2COc3ccccc3O2)c1=O (stereo not given) | -
C=CCN(Cc1ccc(-n2cccn2)cc1)Cc1ccco1 | -
O=C(NC1CCCCC1)c1cncc(NS(=O)(=O)c2ccc(Cl)cc2)c1 | -
CN1CC(=O)N(c2cccc(F)c2)CC12CCN(S(=O)(=O)Cc1ccccc1)C2 (stereo not given) | -
CCOc1ccc(-c2nc(Cn3nnc(C(=O)Nc4cc(F)ccc4C)c3C)c(C)o2)cc1 | -
CC(C)CN1C(=O)CCc2cc(NC(=O)CCc3ccccc3)ccc21 | -98
CCN(CC)CCNc1ccc(CO)c2sc3ccccc3c(=O)c12 | -97.0!
N#C/C(=C1/SCC(c2ccccc2Cl)S1)n1ccnc1 (stereo not given) | -
O=C(NCC1CCC(c2ccnc3nc(C(F)(F)F)nn23)CC1)c1ccccn1 (stereo not given) | -
Cc1ccc(C)c(C(=O)Nc2ccc(-c3nc(Cn4cccn4)c(C)o3)cc2)c1 | -
CCOc1ccc(-c2cnc[nH]2)cc1OCC | -
Cc1cc(-c2cc(NC3CCNCC3)nc3[nH]ccc23)c(=O)[nH]c1C | -85
CCN(Cc1nccn1C)C(=O)c1ccc(-c2cc3ccccc3o2)nc1 | -
CN(C)C(=O)CN1CCOCC2(CCN(C(=O)Nc3ccc(Cl)cc3)CC2)C1 | -
